Data on five compounds can be found in PubChem BioAssay.

Assay [1] relates to Wnt5a (protein binding on small-molecule microarray). Put plainly: Wnt5a binders on small-molecule microarray, primary screen, biophysical, 635/667 nm fluorescence (AID 1142).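 Also: fluorescence read at 667 nm with signal to noise per printed feature.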 The settings on record: 635 nm fluorescence, higher = more signal.
Assay [2] can be described thus: cell viability in Huh7 cells, primary screen, cytotoxicity control for HCV replication inhibitor project, CellTiter-Glo luminescence, basal, 48 h (AID 1143).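 Also: Huh7 hepatoma cells carrying a hepatitis C replication reporter with no stimulus; test concentration not given here.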 The settings on record: Huh7 HCV replicon, higher = more signal, called active from +8 up or from −8 down.
Assay [3] in a line: P. aeruginosa biofilm formation inhibitors, primary screen, PAO1 strain, BacTiter-Glo luminescence, LB-PBS (AID 1144). The settings on record: 12 h, higher = more signal.
Assay [4] in a line: CREB reporter modulators without forskolin, primary screen, cell-based, PC12, CRE-LacZ reporter, unstimulated (AID 1145). The settings on record: no forskolin, luminescence, 4.5 h, higher = more signal, called active from +8 up or from −8 down.
A short description of assay [5]: CREB reporter modulators under forskolin, primary screen, cell-based, PC12, CRE-LacZ reporter, forskolin-stimulated (AID 1146).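 Also: PC12 cells with 6xCRE LacZ reporter stimulated by forskolin 10 µM; beta-galactosidase reporter signal reflecting CREB driven transcription.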 Particulars: luminescence, 4.5 h, higher = more signal, called active from +8 up or from −8 down.
The target in assay [6] is Streptavidin (Streptomyces avidinii) (UniProt P22629). Briefly: streptavidin binders on small-molecule microarray, primary screen, artefact control for SMM compound annotation, biophysical, 635/667 nm fluorescence (AID 1147).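 Also: signal reflects streptavidin binding to arrayed compounds as a control protein.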 Particulars: streptavidin binding, higher = more signal.
The nature of assay [7]: small-molecule binders of probe aInhba, primary screen, biochemical, small-molecule microarray, 635/667 nm fluorescence (AID 1148).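 Also: score merges 667nm spot fluorescence with signal-to-noise for antibody binding to printed compounds.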 The settings on record: higher = more signal.
The target in assay [8] is Torsin-1A (Homo sapiens) (UniProt O14656). Put plainly: torsin A binders from cell lysate, primary screen, small-molecule microarray, wild-type, 635/667 nm (AID 1149). Particulars: COS7 hTOR1A-WT lysate, 635 nm fluorescence, higher = more signal.
Assay [9] has the same target. Put plainly: small-molecule binders of mutant TOR1A in lysate, primary screen, cell lysate, small-molecule microarray, COS7 lysate, 635/667 nm fluorescence (AID 1150).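 Also: score pools 667 nm emission and signal to noise measuring lysate protein binding.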 Particulars: COS7 hTOR1A mutant lysate, 635 nm fluorescence, higher = more signal.
Assay [10] has as its system Sonic hedgehog protein (Shh). Briefly: small-molecule binders of Shh protein, primary screen, biochemical, small-molecule microarray, 635/667 nm fluorescence (AID 1151).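 Also: Shh protein binding to compounds spotted on small-molecule microarray slides; score combines spot fluorescence intensity with signal-to-noise across triplicate slides.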 Particulars: small-molecule microarray binding, 635 nm fluorescence; higher = more signal.
Assay [11] in a line: E. coli DRC41 culture turbidity changes, primary screen, E. coli filamentation inducer project, strain DRC41, OD650, 48 h (AID 1152).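 Also: E. coli MC1000 strain DRC41 lacking acrAB efflux pump and sulA.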 The settings on record: E. coli DRC41 (acrAB sulA), higher = more signal, called active from +8 up or from −8 down.
Assay [12] is described as follows: small-molecule binders of probe aLefty1, primary screen, biochemical, small-molecule microarray, 635/667 nm fluorescence (AID 1153).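 Also: score merges spot fluorescence with signal-to-noise ratio from the scanned slide images.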 The settings on record: higher = more signal.
Assay [13] in a line: PSAC antagonists in infected red cells, primary screen, cell-based, P. falciparum Indochina, OD700, 1 h (AID 1154). Particulars: P. falciparum Indochina infected RBC osmotic lysis, higher = more signal, called active from +8 up or from −8 down.
A short description of assay [14]: PSAC antagonists in infected red cells, primary screen, cell-based, P. falciparum Indochina, OD700, 2 h (AID 1155).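 Also: lysis reports solute entry through the parasite surface anion channel PSAC; channel blockers reduce lysis of infected cells.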 Particulars: P. falciparum Indochina infected erythrocytes, osmotic lysis OD700; higher = more signal, called active from +8 up or from −8 down.
A short description of assay [15]: osmotic lysis modulators in infected erythrocytes, primary screen, PSAC antagonist project, cell-based, P. falciparum Indochina, OD700, 3 h (AID 1156). Particulars: higher = more signal, called active from +8 up or from −8 down.
Assay [16] is described as follows: PSAC antagonists in infected red cells, primary screen, cell-based, P. falciparum Indochina, OD700, 18 h (AID 1157). Particulars: P. falciparum Indochina infected erythrocytes, osmotic lysis OD700, 18 h; higher = more signal, called active from +8 up or from −8 down.
Assay [17] in a line: modulators of S6 phosphorylation in cells, primary screen, cell-based, A549, cytoblot, luminescence, serum-stimulated (AID 1158).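 Also: serum-stimulated A549 lung adenocarcinoma cells; signal is phosphorylated S6 detected by cytoblot immunostaining with HRP secondary.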 Particulars: A549 phospho-S6 cytoblot, 5 h, higher = more signal.
In assay [18] the target is NADPH oxidase 2 (Homo sapiens) (UniProt P04839). Briefly: NOX2-dependent H2O2 signal modulators, primary screen, NOX inhibitor project, cell-based, HEK293-NOX2, PMA-stimulated, Amplex Red fluorescence (AID 1159). Also: test concentration not given here. Particulars: 45 min, higher = more signal, called active from +8 up or from −8 down.
Assay [19] concerns the target NADPH oxidase 4 (Homo sapiens) (UniProt Q9NPH5). Briefly: NOX4-dependent H2O2 signal modulators, primary screen, NOX inhibitor project, cell-based, HEK293-NOX4, tetracycline-induced, Amplex Red fluorescence (AID 1160). The settings on record: 45 min, higher = more signal, called active from +8 up or from −8 down.
Assay [20] concerns the target NADPH oxidase 5 (Homo sapiens) (UniProt Q96PH1). Put plainly: NOX5-dependent H2O2 signal modulators, primary screen, NOX inhibitor project, cell-based, HEK293-NOX5, Amplex Red fluorescence (AID 1161). Particulars: HEK293-NOX5, ionomycin, 45 min, higher = more signal.

The source made the active and inactive calls. Unless noted, no rule for the calls is given here.

Sequence of NADPH oxidase 5 (Homo sapiens) (Q96PH1 whole entry, looked up): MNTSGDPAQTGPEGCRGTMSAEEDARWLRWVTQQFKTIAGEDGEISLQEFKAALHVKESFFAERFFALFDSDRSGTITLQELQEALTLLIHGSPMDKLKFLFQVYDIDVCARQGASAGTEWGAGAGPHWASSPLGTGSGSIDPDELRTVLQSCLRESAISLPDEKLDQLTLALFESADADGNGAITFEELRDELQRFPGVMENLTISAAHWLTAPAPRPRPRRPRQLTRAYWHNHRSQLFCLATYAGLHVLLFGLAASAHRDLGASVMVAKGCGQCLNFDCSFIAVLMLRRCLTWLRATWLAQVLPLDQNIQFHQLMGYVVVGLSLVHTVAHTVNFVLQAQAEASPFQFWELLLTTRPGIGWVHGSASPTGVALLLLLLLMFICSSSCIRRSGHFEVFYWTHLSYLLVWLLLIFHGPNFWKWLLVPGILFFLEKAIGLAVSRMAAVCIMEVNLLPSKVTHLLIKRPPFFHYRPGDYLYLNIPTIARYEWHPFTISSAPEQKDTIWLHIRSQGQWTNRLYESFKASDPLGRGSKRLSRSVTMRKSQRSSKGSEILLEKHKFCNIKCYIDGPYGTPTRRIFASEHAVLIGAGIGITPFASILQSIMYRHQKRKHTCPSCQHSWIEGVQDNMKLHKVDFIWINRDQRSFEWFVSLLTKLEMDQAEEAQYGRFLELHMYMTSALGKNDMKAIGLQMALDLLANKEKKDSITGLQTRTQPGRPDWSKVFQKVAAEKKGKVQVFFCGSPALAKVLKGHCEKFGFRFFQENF
Sequence of Streptavidin (Streptomyces avidinii) (P22629 whole entry, looked up): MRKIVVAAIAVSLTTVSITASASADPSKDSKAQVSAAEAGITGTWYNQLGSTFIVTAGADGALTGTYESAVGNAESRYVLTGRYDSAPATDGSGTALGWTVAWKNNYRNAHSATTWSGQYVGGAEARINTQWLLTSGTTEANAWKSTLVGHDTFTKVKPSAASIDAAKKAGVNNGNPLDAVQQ
Sequence of NADPH oxidase 4 (Homo sapiens) (Q9NPH5 whole entry, looked up): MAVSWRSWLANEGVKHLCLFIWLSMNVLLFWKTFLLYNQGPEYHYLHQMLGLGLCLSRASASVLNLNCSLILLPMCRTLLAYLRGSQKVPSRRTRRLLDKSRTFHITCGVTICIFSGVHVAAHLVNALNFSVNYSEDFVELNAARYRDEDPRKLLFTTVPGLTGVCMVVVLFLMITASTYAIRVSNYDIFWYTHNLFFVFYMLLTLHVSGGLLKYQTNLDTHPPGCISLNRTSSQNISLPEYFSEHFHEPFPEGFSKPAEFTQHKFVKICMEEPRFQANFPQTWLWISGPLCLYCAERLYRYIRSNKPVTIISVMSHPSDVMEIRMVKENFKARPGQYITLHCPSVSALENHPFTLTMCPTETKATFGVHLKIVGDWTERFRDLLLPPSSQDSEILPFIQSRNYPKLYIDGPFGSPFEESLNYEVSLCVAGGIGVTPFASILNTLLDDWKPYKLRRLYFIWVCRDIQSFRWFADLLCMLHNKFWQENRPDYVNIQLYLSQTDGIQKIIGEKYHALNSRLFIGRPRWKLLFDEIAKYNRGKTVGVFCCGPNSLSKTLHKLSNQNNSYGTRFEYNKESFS
Sequence of Torsin-1A (Homo sapiens) (O14656 whole entry, looked up): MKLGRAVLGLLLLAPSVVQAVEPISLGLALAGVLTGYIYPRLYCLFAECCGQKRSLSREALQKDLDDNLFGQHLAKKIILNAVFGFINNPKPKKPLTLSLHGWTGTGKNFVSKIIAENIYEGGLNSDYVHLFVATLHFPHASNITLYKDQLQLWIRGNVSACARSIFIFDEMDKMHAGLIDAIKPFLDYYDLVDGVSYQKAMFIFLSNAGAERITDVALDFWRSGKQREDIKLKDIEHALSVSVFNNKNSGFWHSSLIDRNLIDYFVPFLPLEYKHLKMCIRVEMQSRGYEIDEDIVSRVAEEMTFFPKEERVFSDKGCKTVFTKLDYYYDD
Sequence of NADPH oxidase 2 (Homo sapiens) (P04839 whole entry, looked up): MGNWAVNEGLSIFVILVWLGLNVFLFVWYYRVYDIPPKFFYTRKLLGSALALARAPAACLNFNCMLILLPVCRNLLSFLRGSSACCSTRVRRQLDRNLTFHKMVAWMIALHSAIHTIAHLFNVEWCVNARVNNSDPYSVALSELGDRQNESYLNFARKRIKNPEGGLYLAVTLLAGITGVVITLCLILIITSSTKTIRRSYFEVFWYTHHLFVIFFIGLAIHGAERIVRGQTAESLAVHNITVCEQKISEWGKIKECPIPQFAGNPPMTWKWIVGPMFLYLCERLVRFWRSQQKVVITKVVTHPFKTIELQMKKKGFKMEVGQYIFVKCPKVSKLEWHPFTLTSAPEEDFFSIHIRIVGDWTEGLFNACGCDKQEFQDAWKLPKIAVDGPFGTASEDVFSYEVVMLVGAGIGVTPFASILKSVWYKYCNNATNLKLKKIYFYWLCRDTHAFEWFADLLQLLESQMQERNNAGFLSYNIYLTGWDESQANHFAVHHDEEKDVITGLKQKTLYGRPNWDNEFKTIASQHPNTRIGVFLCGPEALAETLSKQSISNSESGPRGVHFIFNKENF

`C=CC[C@]1(C(=O)N2CCOCC2)N=C(c2ccc(OCCCO)cc2)O[C@H]1c1ccccc1N=[N+]=[N-]`: the composite z-score in assay [1] was 0.268; in assay [6], 0.883; in [7] it was 0.122; with Torsin-1A (Homo sapiens) [8], 0.35; in the assay with Torsin-1A (Homo sapiens) [9], 0.705; in assay [10], -0.269. Moreover, the composite z-score in [12] was determined as 0.448. For the same compound, the z-score in [2] is -4.25 (inactive); in assay [3], -0.0153 (inactive); in assay [4], -0.193 (inactive); in [5] it was -1.78 (inactive); in [11], 0.65 (inactive); in assay [13], 33.6 (active). In addition, the z-score is 29.5 (active) in [14]; 3.29 (inactive) in assay [15]; 7.61 (inactive) in assay [16]; 2.04 in assay [17]; -1.82 (inactive) in [18]; 0.451 (inactive) in assay [19]. In [20], the z-score was -2.56.

Take `COC(=O)[C@@]1(Cc2ccc(F)cc2)[C@H]2c3cc(C(=O)N(C)C)n(Cc4ccc(C)o4)c3C[C@H]2CN1C(=O)c1ccccc1`: the composite z-score in [1] is 0.798; in assay [6] it was -0.649; in assay [7], 1.7; with Torsin-1A (Homo sapiens) [8] it was 4.51; with Torsin-1A (Homo sapiens) [9] it was 4.51; in assay [10], -0.81. The compound further came in with a composite z-score in [12] of 2.34. Moreover, the z-score is -2.07 (inactive) in assay [2]; -0.927 (inactive) in assay [3]; 0.387 (inactive) in [4]; -0.554 (inactive) in [5]; -0.92 (inactive) in assay [11]; 5.03 (inactive) in assay [13]. For the same compound, the z-score was 1.73 (inactive) in assay [14]; 0.951 (inactive) in assay [15]; 1.3 (inactive) in assay [16]; -0.239 in [17]; 0.455 (inactive) in [18]; 0.056 (inactive) in assay [19]. In addition, the z-score in assay [20] was 0.604.

As for `C=C(CCCC)/C(=C/C[C@@H](OC(C)=O)c1ccccc1OCCO)c1cc(C(=O)OC)ccc1OC`, the composite z-score in [1] is -0.115; in assay [6] it was -0.478; in assay [7], -0.15; with Torsin-1A (Homo sapiens) [8], 0.0851; in the assay with Torsin-1A (Homo sapiens) [9] it was 0.0547; in [10] it was 0.566. Also, the composite z-score in assay [12] was -0.239. Further, the z-score in assay [2] was -0.774 (inactive); in assay [3], -0.341 (inactive); in assay [4], 16 (active); in [5], -1.14 (inactive); in assay [11], 0.725 (inactive); in assay [13], 27.1 (active). The z-score is 11.2 (active) in assay [14]; 2.14 (inactive) in assay [15]; 1.71 (inactive) in assay [16]; -0.733 in assay [17]; 1.27 (inactive) in assay [18]; 0.282 (inactive) in [19]. Moreover, the z-score in [20] was -1.36.

As to `NC(=O)[C@@]1(Cc2ccccc2)N=C(c2ccc(OCCCO)cc2)O[C@H]1c1ccccc1`, the composite z-score is 0.677 in [1]; 0.924 in assay [6]; 0.196 in assay [7]; 1.07 with Torsin-1A (Homo sapiens) [8]; 0.601 in the assay with Torsin-1A (Homo sapiens) [9]; -0.558 in assay [10]. In assay [12], this compound came in with a composite z-score of 0.232. Also, the z-score is -1.51 (inactive) in assay [2]; -0.657 (inactive) in [3]; 1.37 (inactive) in [4]; -0.382 (inactive) in assay [5]; 1.53 (inactive) in assay [11]; 16.3 (active) in assay [13]. The z-score is 2.07 (inactive) in assay [14]; 0.59 (inactive) in [15]; 0.639 (inactive) in [16]; 0.151 in assay [17]; -0.281 (inactive) in assay [18]; 0.211 (inactive) in assay [19]. The same compound yielded a z-score in assay [20] of 0.495.

For `O=C(CS)NCCCCCNC(=O)[C@H]1C[C@H]2C(=O)NCC(=O)N2[C@H]1c1ccc(O)cc1`, the composite z-score was -0.55 in assay [1]; -1.11 in assay [6]; -0.264 in assay [7]; -0.518 in the assay with Torsin-1A (Homo sapiens) [8]; 0.113 with Torsin-1A (Homo sapiens) [9]; 0.0174 in [10]. Also, in assay [12], the composite z-score is -0.479. Also, the z-score in assay [2] was -0.173 (inactive); in assay [3], -0.196 (inactive); in [4], -1.49 (inactive); in assay [5] it was -0.684 (inactive); in assay [11], 1.43 (inactive); in assay [13], 0.279 (inactive). Besides, the z-score is -0.723 (inactive) in assay [14]; -0.813 (inactive) in [15]; -2.32 (inactive) in assay [16]; -0.0935 in [17]; -0.297 (inactive) in assay [18]; 0.243 (inactive) in assay [19]. For the same compound, the z-score in assay [20] amounted to 1.16.
